The supplement of paper PMC6992640
± gives the standard deviation of the averaged measurements.

What was measured:
Assay in all cases: cell viability (% of vehicle); higher = less cytotoxic
[1] = test system: HCI01 (cells of a triple-negative basal-like breast cancer xenograft); details: 1 µM; 72 h
[2] = test system: UCD52 (cells of a triple-negative basal-like breast cancer xenograft); details: 1 µM; 72 h
[3] = test system: WHIM2 (cells of a triple-negative basal-like breast cancer xenograft); details: 1 µM; 72 h
[4] = test system: WHIM30 (cells of a triple-negative basal-like breast cancer xenograft); details: 1 µM; 72 h
[5] = test system: HCI01; details: 10 µM; 72 h
[6] = test system: HCI03 (cells of an ER-positive luminal breast cancer xenograft); details: 10 µM; 72 h
[7] = test system: HCI09 (cells of a triple-negative luminal androgen receptor type breast cancer xenograft); details: 10 µM; 72 h
[8] = test system: HCI11 (cells of an ER-positive luminal breast cancer xenograft); details: 10 µM; 72 h
[9] = test system: HCI13 (cells of an ER-positive luminal breast cancer xenograft); details: 10 µM; 72 h
[10] = test system: HCI16 (cells of a triple-negative basal-like breast cancer xenograft); details: 10 µM; 72 h
[11] = test system: UCD52; details: 10 µM; 72 h
[12] = test system: WHIM2; details: 10 µM; 72 h
[13] = test system: WHIM30; details: 10 µM; 72 h

Row | SMILES | cell viability [1] | cell viability [2] | cell viability [3] | cell viability [4] | cell viability [5] | cell viability [6] | cell viability [7] | cell viability [8] | cell viability [9] | cell viability [10] | cell viability [11] | cell viability [12] | cell viability [13]
1 | CNC(=O)c1cc(Oc2ccc(NC(=O)Nc3ccc(Cl)c(C(F)(F)F)c3)c(F)c2)ccn1.Cl [Regorafenib hydrochloride] | 104 | 71.5 | 104 | 98.7 | 56.2 ± 0.73 | 114 | 82.2 ± 10 | 65.5 | 36.7 ± 1.2 | 62.7 | 93.8 ± 11 | 97.7 ± 4.6 | 60.6 ± 32
2 | CS(=O)(=O)CCNCc1ccc(-c2ccc3ncnc(Nc4ccc(OCc5cccc(F)c5)c(Cl)c4)c3c2)o1.Cc1ccc(S(=O)(=O)O)cc1.Cc1ccc(S(=O)(=O)O)cc1 [Lapatinib Ditosylate] | 71.7 | 57.1 | 56.2 | 61.1 | 49.51 ± 0.1 | 45.4 | 36.3 ± 18 | 67.8 | 42.39 ± 0.3 | 61.8 | 28.1 ± 1.9 | 37.7 ± 3 | 47.4 ± 4
3 | C=CC(=O)Nc1cc(Nc2nccc(-c3cn(C)c4ccccc34)n2)c(OC)cc1N(C)CCN(C)C | 57.6 | 63 | 52.7 | 61.8 | 41.7 ± 1 | 39.9 | 50.4 ± 36 | 61.3 | 51.7 ± 3.8 | 60.7 | 30.1 ± 0.95 | 44.5 ± 7.7 | 41.7 ± 1.9
4 | CC(C)(C)Cn1c(N)nc2ccc(-c3[nH]c(C(C)(C)C)nc3-c3ccc(F)cc3)nc21.CS(=O)(=O)O.CS(=O)(=O)O | 67.7 | 46.4 | 65.4 | 61.1 | 58.4 ± 4.5 | 54.2 | 36.8 ± 15 | 81 | 58.7 ± 0.99 | 72.3 | 36.7 ± 1.6 | 39.5 ± 3.9 | 64.2 ± 9.7
5 | CO[C@H]1/C=C/O[C@@]2(C)Oc3c(C)c(O)c4c(O)c(c(/C=N/N5CCN(C6CCCC6)CC5)c(O)c4c3C2=O)NC(=O)/C(C)=C\C=C\[C@H](C)[C@H](O)[C@@H](C)[C@@H](O)[C@@H](C)[C@H](OC(C)=O)[C@@H]1C [Rifapentine] | 93.7 | 88.8 | 104 | 95.8 | 47.7 ± 28 | 120 | 26.9 ± 5.9 | 104 | 133 ± 18 | 122 | 77.4 ± 4.6 | 53.9 ± 24 | 117.8 ± 0.39
6 | COc1ccc2c(O[C@H]3CC4C(=O)N(C)CCCC/C=C\[C@H]5C[C@@]5(C(=O)NS(=O)(=O)C5CC5)NC(=O)[C@@H]4C3)cc(-c3nc(C(C)C)cs3)nc2c1C (some centres not stated) [Simeprevir] | 104 | 90.4 | 106 | 86.7 | 29.8 ± 3.8 | 39.5 | 20.8 ± 2.6 | 72.7 | 38.5 ± 3.4 | 28.7 | 32.64 ± 0.11 | 39 ± 3.6 | 28.5 ± 2.1
7 | Cl.Cl.Fc1ccc(C(c2ccc(F)cc2)N2CCN(CC=Cc3ccccc3)CC2)cc1 [Flunarizine 2HCl] | 106 | 94.1 | 101 | 88.9 | 106 ± 20 | 82.4 | 82.2 ± 42 | 96.5 | 75.4 ± 9.1 | 106 | 46.7 ± 2.5 | 38.9 ± 12 | 87.3 ± 8.5
8 | CCCCCCCCOc1ccccc1C(=O)Nc1ccc(C(=O)OCC[N+](C)(CC)CC)cc1.[Br-] [Otilonium Bromide] | 91.3 | 100 | 105 | 90.7 | 51.9 ± 1.6 | 110 | 37.4 ± 9.3 | 77.9 | 42.9 ± 2.6 | 81.7 | 63.47 ± 0.62 | 37.7 ± 9.5 | 98.3 ± 10
9 | COc1cc2c(Oc3ccc(NC(=O)C4(C(=O)Nc5ccc(F)cc5)CC4)cc3F)ccnc2cc1OCCCN1CCOCC1 | 89.1 | 48.2 | 71.2 | 70.2 | 35.4 ± 4.4 | 55 | 65.7 ± 32 | 52.7 | 60.2 ± 6.2 | 48 | 28 ± 2.1 | 50.1 ± 11 | 64.8 ± 15
10 | COc1cccc2c1C(=O)c1c(O)c3c(c(O)c1C2=O)CC(O)(C(=O)CO)CC3OC1CC(N)C(O)C(C)O1 (configuration not stated) [Doxorubicin] | 80.1 | 42.1 | 30.4 | 44.2 | 56.3 ± 15 | 188 | 28.8 ± 3.4 | 49.6 | 176 ± 59 | 60.4 | 24.297 ± 0.024 | 50.6 ± 5.6 | 80.7 ± 5.3
11 | CC(C)C(=O)OCC(=O)[C@@]12O[C@H](C3CCCCC3)O[C@@H]1C[C@H]1[C@@H]3CCC4=CC(=O)C=C[C@]4(C)[C@H]3[C@@H](O)C[C@@]12C [Ciclesonide] | 115 | 127 | 81.6 | 145 | 67.6 ± 23 | 76.3 | 50.6 ± 24 | 90.1 | 48.9 ± 2.2 | 122 | 46.7 ± 24 | 36 ± 1.9 | 100 ± 16
12 | Cc1c(Cl)cccc1Nc1ccccc1C(=O)O [Tolfenamic Acid] | 95.9 | 102 | 106 | 92.6 | 100 ± 30 | 118 | 80.6 ± 9.7 | 91.9 | 71.1 ± 33 | 103 | 70.7 ± 3.2 | 41.7 ± 14 | 77.7 ± 3.3
13 | CO[C@@]12[C@H](COC(N)=O)C3=C(C(=O)C(C)=C(N)C3=O)N1C[C@@H]1N[C@@H]12 [Mitomycin C] | 59.3 | 88.3 | 75.4 | 66.9 | 46.7 ± 2.1 | 56.9 | 35.4 ± 3.3 | 64.6 | 45 ± 3.3 | 61.4 | 32.3 ± 0.47 | 47.3 ± 5.7 | 57.77 ± 0.16
14 | COCCOC(=O)C1=C(C)NC(C)=C(C(=O)OCC=Cc2ccccc2)C1c1cccc([N+](=O)[O-])c1 (configuration not stated) [Cilnidipine] | 111 | 95.4 | 97.7 | 103 | 93.8 ± 25 | 90.1 | 81.4 ± 20 | 81.7 | 66.6 ± 38 | 54.9 | 84 ± 6.8 | 41.1 ± 16 | 68.7 ± 1.3
15 | Nc1ncn(C2OC(CO)C(O)C2O)c(=O)n1 (configuration not stated) [5-Azacytidine] | 91.5 | 70.1 | 91.3 | 93.9 | 59.1 ± 13 | 85 | 27.2 ± 6.3 | 170 | 53.1 ± 9.2 | 103 | 53.4 ± 3.7 | 35.1 ± 14 | 198 ± 19
16 | CN1CCN(CCCN2c3ccccc3Sc3ccc(C(F)(F)F)cc32)CC1.Cl.Cl [Trifluoperazine 2HCl] | 95.7 | 82.1 | 102 | 84.9 | 42.8 ± 8.5 | 57.4 | 30.2 ± 8 | 82.1 | 42.2 ± 2 | 54.1 | 33.8 ± 2.4 | 43.3 ± 3.1 | 97.8 ± 6.6
17 | CCCCCCCCCCCCCCCCOP(=O)([O-])OCC[N+](C)(C)C [Miltefosine] | 89.6 | 101 | 85.8 | 92.6 | 98.9 ± 9.1 | 108 | 87.7 ± 30 | 107 | 33.2 ± 0.37 | 82.1 | 77.6 ± 9.7 | 38.2 ± 14 | 58.56 ± 0.43
18 | C=C1C(=CC=C2CCCC3(C)C2CCC3C(C)C=CC(C)C(C)C)CC(O)CC1O (configuration not stated) [Doxercalciferol] | 75.3 | 63.6 | 61.8 | 93.1 | 39.4 ± 14 | 137 | 26.4 ± 8.6 | 75.3 | 52.8 ± 3 | 106 | 54.8 ± 6.5 | 50.8 ± 12 | 180 ± 17
19 | Clc1ccc(COC(Cn2ccnc2)c2ccc(Cl)cc2Cl)cc1.O=[N+]([O-])O (configuration not stated) [Econazole nitrate] | 101 | 92 | 115 | 92.7 | 33.7 ± 2 | 88.1 | 27.3 ± 11 | 116 | 36.3 ± 1.7 | 105 | 54 ± 2.1 | 45.3 ± 14 | 90.6 ± 24
20 | CC(C)CC(NC(=O)CNC(=O)c1cc(Cl)ccc1Cl)B(O)O (configuration not stated) | 51.7 | 24.9 | 130 | 23.1 | 53.4 ± 8.3 | 116 | 14.9 ± 0.73 | 174 | 33.1 ± 5.4 | 84.6 | 58.8 ± 3.8 | 34.22 ± 0.066 | 80.3 ± 24
21 | COC(=O)C12CCC(C)(C)CC1C1C(=O)C=C3C4(C)C=C(C#N)C(=O)C(C)(C)C4CCC3(C)C1(C)CC2 (configuration not stated) [Bardoxolone methyl] | 145 | 60.9 | 59.9 | 65.3 | 28.5 ± 3.9 | 33.9 | 23.1 ± 1.8 | 23.2 | 31.5 ± 3 | 30.4 | 24.6 ± 1 | 34.2 ± 5.5 | 26.8 ± 1.1
22 | CN(C)CC=CC(=O)Nc1cc2c(Nc3ccc(F)c(Cl)c3)ncnc2cc1OC1CCOC1 (configuration not stated) [Afatinib (BIBW2992)] | 71.3 | 27.2 | 50.9 | 49.6 | 25.61 ± 0.24 | 47.7 | 15.1 ± 1.8 | 73.5 | 43.4 ± 1.5 | 55.4 | 18.7 ± 0.37 | 34.6 ± 2.6 | 44.3 ± 6.3
23 | CC(C)Nc1cc(-c2c[nH]c(C(=O)NC(CO)c3cccc(Cl)c3)c2)c(Cl)cn1 (configuration not stated) | 84.8 | 59.1 | 72.7 | 78.4 | 39 ± 8.9 | 135 | 36.8 ± 21 | 81.7 | 43.5 ± 2.5 | 106 | 56.5 ± 4 | 45.3 ± 6.3 | 104 ± 10
24 | Cl.OC(c1cc(C(F)(F)F)nc2c(C(F)(F)F)cccc12)C1CCCCN1 (configuration not stated) [Mefloquine hydrochloride] | 97.5 | 66 | 103 | 74 | 31.9 ± 1.3 | 40.5 | 23.9 ± 5.5 | 51.4 | 44.6 ± 6.4 | 30 | 30.3 ± 5.2 | 37.7 ± 2 | 49 ± 2.9
25 | Oc1c(Cl)cc(Cl)c2cccnc12 [Chloroxine] | 93.2 | 96.7 | 96.5 | 71.6 | 36.5 ± 3.6 | 56.7 | 28.7 ± 2.7 | 69.7 | 65 ± 15 | 130 | 120 ± 88 | 79.7 ± 55 | 48.9 ± 4.8
26 | CCCCCOc1ccc(-c2ccc(-c3ccc(C(=O)N[C@H]4C[C@@H](O)[C@@H](O)NC(=O)[C@@H]5[C@@H](O)[C@@H](C)CN5C(=O)[C@H]([C@@H](C)O)NC(=O)[C@H]([C@H](O)[C@@H](O)c5ccc(O)cc5)NC(=O)[C@@H]5C[C@@H](O)CN5C(=O)[C@H]([C@@H](C)O)NC4=O)cc3)cc2)cc1 [Anidulafungin] | 100 | 82.5 | 82.8 | 72.2 | 45 ± 2.3 | 67.5 | 40.3 ± 15 | 92.4 | 58.3 ± 5.8 | 55.2 | 47.7 ± 8.9 | 67.4 ± 5.7 | 112 ± 16
27 | COc1cc2c(Oc3ccc4[nH]c(C)cc4c3F)ncnc2cc1OCCCN1CCCC1 [Cediranib (AZD217)] | 81.9 | 29.2 | 25.6 | 47.5 | 69.3 ± 10 | 54 | 43.8 ± 19 | 61.5 | 57.7 ± 16 | 70.1 | 50.84 ± 0.26 | 38.2 ± 7.5 | 68.3 ± 4.1
28 | CN(C)CCOc1ccc(C(=C(CCCl)c2ccccc2)c2ccccc2)cc1.O=C(O)CC(O)(CC(=O)O)C(=O)O [Toremifene Citrate] | 127 | 98.4 | 119 | 102 | 37.2 ± 1.9 | 63.8 | 34.3 ± 1.8 | 86.8 | 46.4 ± 2.6 | 73.2 | 38.3 ± 2.4 | 43.3 ± 4.1 | 54.4 ± 4.8
29 | CNCCC(Oc1cccc2ccccc12)c1cccs1.Cl (configuration not stated) [Duloxetine HCl] | 85.4 | 95.4 | 91.1 | 79.7 | 87.3 ± 6.3 | 106 | 55.9 ± 34 | 70.8 | 112 ± 11 | 66.6 | 30.9 ± 1.8 | 38.5 ± 0.71 | 80.9 ± 9.8
